Source: PubChem
Most compounds without a hit are left out; they make up all but 1.8% or so of the library.
BaF3 parental: counter-screen for JAK2V617F inhibitors: parental Ba/F3 viability inhibitors; CellTiter-Glo ATP luminescence; inhibition, % at 5.6 µM; 220,000 compounds, 1.1% hits; AID 1486;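 active means inhibition above a per-campaign cutoff, the mean inhibition of all tested compounds plus 3 SD, cut at about 27% in these data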;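 further: 0% = DMSO wells and 100% = JAK Inhibitor I control wells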
Ba/F3 V617F tox: loss of viability in JAK2V617F-driven Ba/F3 cells; Ba/F3 EpoR-JAK2V617F viability, ATP luminescence; inhibition, % at 5.6 µM; 220,000 compounds, 1.1% hits;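 active means inhibition above the campaign mean plus 3 SD over all tested compounds, cut at about 24% in these data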;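 further: cytokine-independent growth of Ba/F3 cells driven by EpoR plus mutant JAK2; 0% = DMSO-treated cells and 100% = JAK inhibitor I control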
IEC-6 tox: IEC-6 cytotoxicity, counter-screen for KLF5 inhibitors | luminescence viability | inhibition, % at 5 µM | 290,000 compounds, 0.78% hits | AID 1825; in the data active means inhibition above about 22%;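 further: 0% = plate median of test compound wells and 100% = cytotoxic reference compound wells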
KLF5 inhibitor: suppresses KLF5 promoter-driven expression; DLD-1 KLF5 promoter-luciferase reporter, luminescence; inhibition, % at 5 µM; 290,000 compounds, 0.23% hits; AID 1700;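 active means inhibition above a per-plate limit of that plate's mean compound inhibition plus 3 SD, cut at about 60% in these data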;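 further: 0% = DMSO wells and 100% = LY294002 at 200 µM; higher means less KLF5 promoter-driven luciferase light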
APP transl inh: APP translation inhibition; SH-SY5Y APP 5'UTR-luciferase reporter, luminescence; inhibition, % at 2 µM; 190,000 compounds, 0.82% hits;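 active means inhibition above a set limit, derived from the sample mean plus 3 SD, cut at about 45% in these data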
Active calls of the source: *; nt = no result shown.

SMILES	BaF3 parental	Ba/F3 V617F tox	IEC-6 tox	KLF5 inhibitor	APP transl inh
O=C(CSc1ccc2ccccc2c1)Nc1nc2ccccc2[nH]1	7	2	2	-20	-10
COc1ccc(NS(=O)(=O)c2ccc(Oc3ncccn3)cc2)cc1	5	3	4	2	17
COc1ccc(N2CCc3c(C)nc4c(OC)cccc4c32)cc1	78*	87*	70*	57	86*
O=C(NCCc1ccc(Cl)cc1)C1CCC(=O)N1Cc1ccc(F)cc1 (stereo unspecified)	96*	-3	-4	-10	-3
COC(=O)c1sccc1N/N=C/c1cccc(OC)c1O	5	3	-5	-44	-180
COc1ccc(C2=NOC(C(=O)NCc3cccs3)C2)cc1 (stereo unspecified)	3	0	22	11	2
Cc1ccc(CNC(=O)COc2ccc(C(=O)c3ccc(F)cc3)cc2)cc1	3	-1	-9	-11	2
Nc1nc(SCC(=O)NCc2ccccc2)[nH]c(=O)c1NC(=O)c1ccccc1F	3	-3	-2	9	-7
Cc1cccc[n+]1CC(=O)/C=C1\N(C)c2ccccc2C1(C)C	67*	91*	0	-2	-4
Cn1c(-c2ccccc2)cccc1=O	7	-5	-3	-12	-6
CCCN1CCN(CCCNC(=O)c2ccc3nc(N4CCCCC4)sc3c2)CC1	nt	nt	0	-138	nt
COc1ccc(NC(=S)N(CCCOC(C)C)C2CCN(C(C)=O)CC2)cc1Cl	nt	nt	-1	-25	nt
Cc1ccc(C(C)C)c(OCc2ccc(C(=O)N/N=C/c3ccc(O)c(O)c3)cc2)c1	78*	39*	8	-28	50*
CCOc1ccc2c(c1)[N+](C)(C)C(C)(C)C=C2C	60*	54*	5	-30	21
COc1ccc(OCc2n(CC(=O)OC3CC(C)CCC3C(C)C)c3ccccc3[n+]2C)cc1 (stereo unspecified)	100*	99*	12	-6	nt
O=C(NC12CC3CC(CC(C3)C1)C2)c1c(Cl)cccc1Cl	nt	nt	1	-11	nt
Cc1cc(/C=c2\sc3nc4ccccc4n3c2=O)c(C)n1-c1ccc(C(=O)O)cc1	0	4	-8	-10	-19
Cc1c(NC(=O)COC(=O)C(c2ccc(Cl)cc2)C(C)C)c(=O)n(-c2ccccc2)n1C (stereo unspecified)	97*	-2	-5	-9	nt
Cc1cc(NCc2ccccn2)n2nc(C)c(-c3ccc(Cl)cc3)c2n1	0	-1	12	-6	nt
O=C1CCC([N+](=O)[O-])C(c2cc3c(cc2Cl)OCO3)N1 (stereo unspecified)	2	3	3	-28	-9
CN1/C(=C/C(=O)CSc2ccccc2C(=O)O)C(C)(C)c2ccccc21	6	1	5	-3	nt
Cc1ccsc1/C=N/Nc1cccc(C(=O)O)c1	3	0	-6	11	42
CN(C)c1ccc(/C=C(\C#N)c2ccccc2)cc1	76*	83*	74*	-17	nt
CNC(=O)COc1ccc(S(=O)(=O)Nc2ccc(OC)cc2)cc1	90*	1	5	-4	-42
CC(C)(C)SCCNC(=O)/C=C/c1ccccc1	45*	0	0	-42	nt
SMILES	BaF3 parental	Ba/F3 V617F tox	IEC-6 tox	KLF5 inhibitor	APP transl inh
O=C(NCCN1C(=O)S/C(=C\c2ccc(OC(F)F)cc2)C1=O)c1cnccn1	5	0	19	38	76*
CC(=O)c1ccc(Oc2ccc(C(C)=O)cc2)cc1	4	-1	-1	-50	-50
COC(=O)c1ccccc1NC(=O)N[C@@H](C)C(=O)OC	-1	-3	3	-10	76*
C/C(COc1ccccc1)=N\NC(=O)c1nnn(-c2nonc2N)c1CSc1ccccc1	nt	nt	1	-33	nt
CCCCn1c(=O)c(C(=O)N/N=C/c2ccc(F)cc2)c(O)c2ccccc21	80*	-1	3	-21	23
COc1ccc(N2C(C(C)=O)=NN(c3ccccc3)C2c2cccs2)cc1 (stereo unspecified)	48*	25*	2	-64	5
Cc1cc2nc(N=C(N)N)nc(C)c2cc1C	65*	73*	15	21	-47
COc1ccc2c(c1)[N+](C)(C)C(C)(C)C=C2C	47*	26*	-1	7	10
O=C(N/N=C/c1ccccc1)C(=O)N/N=C/c1ccccc1	nt	nt	-4	-38	nt
CCOc1ccc(-n2c(C)cc(/C=N/N(C)C)c2C)cc1	37*	10	2	-5	-18
CCOc1ccc(S(=O)(=O)NC2CCCCC2C)cc1 (stereo unspecified)	nt	nt	3	-10	nt
C#CC(C)(C)NC(=O)c1ccc(-c2ccccc2F)cc1	4	-1	-2	-71	nt
CCOC(=O)c1c(C)[nH]c(C(=O)N/N=C/c2cc([N+](=O)[O-])ccc2O)c1C	nt	nt	11	8	nt
CCCOc1ccc2[nH]c(C(=O)N/N=C/c3cc(OC)c(OC)c(OC)c3)cc2c1	nt	nt	-13	-43	nt
COC(=O)COc1cccc2c(=O)n(CC(=O)N3CCCCC3)ccc12	-1	-2	-5	-23	nt
COc1ccc(N(CC(=O)Nc2cc(Cl)ccc2OC)S(=O)(=O)c2c(C)noc2C)cc1	54*	8	3	-1	54*
Cc1nn(C)c(C)c1CN(C)C(=O)C1CCC(=O)N(C2CCCCCC2)C1 (stereo unspecified)	nt	nt	-7	-31	nt
O=[N+]([O-])c1ccc(C[n+]2cccc3c4ccccc4ccc32)cc1	74*	90*	-11	-22	4
CN1/C(=C/c2cccc[n+]2C)Sc2ccccc21	nt	nt	16	-5	nt
CCOC(=O)C1CCCN(c2c(NCCc3ccc(Cl)cc3)c(=O)c2=O)C1 (stereo unspecified)	-2	-3	-6	-33	nt
CC1CCCCC1NS(=O)(=O)c1ccc(S(=O)(=O)NCc2ccncc2)cc1 (stereo unspecified)	47*	42*	12	-36	-1
Cc1ccc2nc(NC(=O)C3CCN(S(=O)(=O)c4cc([N+](=O)[O-])ccc4Cl)CC3)sc2c1	38*	37*	2	14	9
Cc1ccc2nc3cc([N+](=O)[O-])cc([N+](=O)[O-])c3cc2c1	7	1	-2	-32	62*
Cc1ccc(C)c(NC(=O)C(Sc2nnc(-c3cccs3)o2)c2ccccc2)c1 (stereo unspecified)	72*	89*	11	-1	-8
Cc1onc(-c2ccccc2Cl)c1C(=O)N(C)C1CCCCC1	62*	67*	2	-1	5
SMILES	BaF3 parental	Ba/F3 V617F tox	IEC-6 tox	KLF5 inhibitor	APP transl inh
COc1ccc(NC(=O)CSc2nnnn2C2CCCCC2)cc1	nt	nt	3	4	nt
CCC(C)[C@H](NC(=O)OC(C)(C)C)C(=O)NCC1CCC(C(=O)N[C@@H](Cc2ccccc2)C(=O)O)CC1 (stereo partly specified)	nt	nt	0	-30	nt
Cc1ccc(N(C(=O)CNC(=O)c2ccco2)C(C(=O)NC2CCCCC2)c2cccnc2)cc1C (stereo unspecified)	nt	nt	1	-27	nt
COc1ccc(OC)c(/C=C/C(=O)N(C)CC(=O)Nc2cc(C)ccc2C)c1	-1	-3	3	-36	66*
O=C(COc1ccccc1)NCc1ccccc1	-2	-4	-2	-26	1
Cc1ccc(-n2c(C)cc(C)c(C#N)c2=O)cc1Cl	7	2	2	8	62*
Oc1ccccc1/C=N/Nc1ncc(Br)cn1	5	3	-5	-77	57*
COc1ccc(CN(C)C(=S)Nc2ccc(Cl)cc2)cc1	36*	39*	-1	-23	-7
CCOc1ccc2[nH]c(C)c(CN3CCCCCC3)c(=O)c2c1	nt	nt	3	-40	nt
